Assay results: PubChem BioAssay AID588726 (The Scripps Research Institute Molecular Screening Center, 2011)
Hit rate of the full screen: of about 360,000 compounds, about 8,200 (2.3%) were called active. No stated cut-off is given here; in the data, active means inhibition above about 27%; inactive means the rest. The sample as a whole holds a higher share of actives than the screen did.

Biological target: Fructose-bisphosphate aldolase (Mycobacterium tuberculosis (strain ATCC 25618 / H37Rv)) (UniProt P9WQA3)
Sequence (P9WQA3 whole entry, looked up): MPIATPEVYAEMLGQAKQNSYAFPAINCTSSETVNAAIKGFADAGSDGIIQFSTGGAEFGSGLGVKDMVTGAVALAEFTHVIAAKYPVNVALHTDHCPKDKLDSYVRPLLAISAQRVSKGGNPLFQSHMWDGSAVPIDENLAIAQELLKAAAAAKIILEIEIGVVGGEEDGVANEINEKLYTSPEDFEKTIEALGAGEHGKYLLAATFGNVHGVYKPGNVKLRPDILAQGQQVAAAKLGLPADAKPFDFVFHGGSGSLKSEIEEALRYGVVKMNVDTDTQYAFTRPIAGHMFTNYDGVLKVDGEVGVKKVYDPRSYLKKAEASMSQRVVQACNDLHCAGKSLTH
Test: Mtb FBA enzyme inhibitors, primary screen, biochemical, fluorescence, strain H37Rv (AID 588726);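 further: 0% = vehicle and 100% = reference inhibitor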
Conditions: purified M. tuberculosis FBA, fluorescence read-out, at 1 µM, stronger effect = higher value

SMILES | inhibition
COc1ccc(C)cc1NC(=O)CSc1nnc2ccc(-c3ccccn3)nn12 | 5.79% (inactive)
O=S(=O)(/C=C/c1ccccc1)NCCc1ccccn1 | 1.96% (inactive)
Cc1cc(C(F)(F)F)c(C#N)c(SCC(=O)NC2CC2)n1 | 1.94% (inactive)
Cn1nc(-c2ccc(Cl)cc2)c2cc(C(=O)NCc3ccco3)sc21 | 43.5% (active)
CSc1ncnc2c1ncn2CC(=O)C1CCC2C3CCC4=CC(=O)CCC4(C)C3CCC12C (stereo unspecified) | -0.85% (inactive)
Cc1cc2oc3ccc(NCCC4CCCN4C)cc3c(=O)c2cc1C (stereo unspecified) | -0.55% (inactive)
O=C(Cc1ccc(F)cc1)NC1CCCC1 | -0.93% (inactive)
O=C(NC1CCCCC1)c1ccc2c(=O)n(CC3CCCO3)c(=O)[nH]c2c1 (stereo unspecified) | -9.09% (inactive)
CC1(C)CC(=O)c2cc(OCC(=O)NCC3CCCO3)ccc2O1 (stereo unspecified) | 78.8% (active)
COCCNc1ncnc2c1ncn2[C@H]1CN(Cc2ccc(OC)cc2)C[C@@H](CO)O1 | 1.53% (inactive)
CSCCC(NS(=O)(=O)c1ccc(C)cc1)C(=O)N1CCCC1 (stereo unspecified) | -1.91% (inactive)
O=C(CN1C(=O)c2cccc3cccc1c23)Nc1ccccc1 | 1.33% (inactive)
CCc1cc(C(c2ccccc2OC)N2CCOCC2)c(NC(=O)c2ccccc2)s1 (stereo unspecified) | -1.6% (inactive)
O=C(CN1CCN(C2CCS(=O)(=O)C2)CC1)N1N=C(c2ccc(Cl)cc2)CC1c1ccco1 (stereo unspecified) | -0.95% (inactive)
CCN(C(=O)COC(=O)C1CCN(S(=O)(=O)c2ccc(C)c(C)c2)CC1)C1CCS(=O)(=O)C1 (stereo unspecified) | 4.31% (inactive)
Cc1ccc2c(NC(=O)C3CC3)cccc2n1 | 3.11% (inactive)
Cn1c(-c2ccc(C(=O)c3ccccc3)s2)nc2ccccc21 | 1.32% (inactive)
CCN(c1ccccc1)S(=O)(=O)c1ccc(NC(=O)C(C)(C)C)cc1 | 0.11% (inactive)
C=CCc1c(C)nc2cc(-c3ccccc3)[nH]n2c1=O | 33.2% (active)
O=C1CC(Cc2ccc(Cl)cc2)C(=O)N1c1cc(Cl)ccn1 (stereo unspecified) | -3.99% (inactive)
COc1ccc(-n2cc(CNC3CCOCC3)c(-c3cccc(F)c3)n2)cc1 | 50.5% (active)
CCN(CC)CCNCc1ccc(OCc2ccc(Cl)nc2)c(OC)c1 | -0.85% (inactive)
Cn1c(=O)c(Sc2ccc(Cl)cc2)c(O)c2ccccc21 | 2% (inactive)
O=c1ccc(-c2ccc(S(=O)(=O)Nc3ccccc3)o2)n[nH]1 | 2.01% (inactive)

SMILES | inhibition
Cc1ccc(C2Nc3cccc4cccc(c34)N2)cc1 | 49.3% (active)
CCCc1cc(=O)n2[nH]c(SCc3ccccc3)nc2n1 | -0.14% (inactive)
CCc1ccc(NC(=O)CCNS(=O)(=O)c2cccs2)cc1 | -1.53% (inactive)
O=C(N/N=C/c1cccc2cccnc12)[C@H]1C[C@@H]1c1ccccc1 | -0.16% (inactive)
COc1ccc(C(CNC(=O)CSc2ccccc2)N2CCOCC2)cc1 (stereo unspecified) | 2.08% (inactive)
Cn1c(SCC(=O)Nc2ccc(Br)cc2F)nnc1-c1ccco1 | 1.98% (inactive)
N#Cc1ccc(C(c2ccc(C#N)cc2)n2cncn2)cc1 | 2.3% (inactive)
O=C(CSc1nc2c(cnn2-c2ccc(F)cc2)c(=O)[nH]1)N1CCCCCC1 | 2.6% (inactive)
COc1ccc2[nH]c3c(=O)n(Cc4ccco4)cnc3c2c1 | 97.5% (active)
CCc1nc2ccccc2c(C(=O)OC2CCCCC2=O)c1C (stereo unspecified) | 0.09% (inactive)
CC1CC(C)(C)CC2(C1)NC(=O)N(CC(=O)Nc1nccs1)C2=O (stereo unspecified) | 1.81% (inactive)
CO[C@H]1[C@@H]2C=CO[C@@H](O[C@H]3O[C@@H](CO)[C@H](O)[C@@H](O)[C@@H]3O)[C@@H]2[C@@]2(CO)O[C@@H]12 | 2.4% (inactive)
Cc1ccc2nnn(Cc3cccc(C(C)(C)C)c3O)c2c1 | -1.49% (inactive)
CCN(C(=O)COC(=O)c1ccc(COc2ccc3c(C)cc(=O)oc3c2)cc1)C1CCS(=O)(=O)C1 (stereo unspecified) | 44.6% (active)
Cc1cc(NC(C)C)n2c(nc3ccccc32)c1C#N | 41.7% (active)
Cc1ccc(-c2cn3cc(C)ccc3n2)cc1 | 56% (active)
Cc1ccc(CCn2c3c(c4ccccc42)CN(C)CC3)cn1 | 4.44% (inactive)
Cc1ccc(NN=C2C(=O)OC(C)(C)OC2=O)c(C)c1 | -7.26% (inactive)
COC(=O)c1noc(C)c1-c1ccnn1C(=O)c1ccc(Cl)cc1 | 29.4% (active)
CCOCCCNC(=O)c1cc2c(=O)n3ccccc3nc2s1 | 184% (active)
CCc1ccc(Oc2coc3cc(O)ccc3c2=O)cc1 | 70.2% (active)
COc1ccc(C2=Nc3cc(C)ccc3OC2)cc1 | 17.7% (inactive)
Cc1ccc(C2=Nc3c(ccc4ccccc34)C(c3ccncc3)=NN2)cc1 | 1.27% (inactive)
Cc1c(C(=O)CN2CCOCC2)[nH]c2ccccc12 | -0.51% (inactive)

SMILES | inhibition
CN(CCc1ccccn1)C(=O)CCC1CCCN(Cc2ccccc2OC(F)F)C1 (stereo unspecified) | 5.01% (inactive)
CC(C)c1ccc(Nc2nnc(SCC(=O)c3nnc(-c4ccccc4)o3)s2)cc1 | -2.05% (inactive)
CC(=O)C1=C(O)C(=O)N(c2ccc(S(N)(=O)=O)cc2)C1c1ccccc1F (stereo unspecified) | 12.8% (inactive)
O=C(Nc1ccc(Cl)cc1)C1Cc2c(-c3ccc4c(c3)OCO4)ccnc2O1 (stereo unspecified) | 26.8% (inactive)
CN(C)/C=N/c1cc(=O)n(C)c(=O)n1CC1CC1 | -0.52% (inactive)
Fc1ccc(-c2nnc(CSc3nnc(-c4ccc5c(c4)OCO5)o3)o2)cc1 | -2.07% (inactive)
CC(=O)Nc1ccc(S(=O)(=O)N2CCC(C(=O)N[C@@H](Cc3ccccc3)C(=O)O)CC2)cc1 | 7.63% (inactive)
CCc1ccc(C(=O)NN=C2CCCCCC2)s1 | 2.93% (inactive)
CC(=O)c1sc2nc(SCC(=O)N3CCCCC3)[nH]c(=O)c2c1C | 30.5% (active)
CSc1ccc(CN2CCC2(C)C(=O)Nc2ccc(C)c(O)c2)cc1 (stereo unspecified) | -1.62% (inactive)
CCN(CC)CCn1c(N)c(S(=O)(=O)c2ccccc2)c2nc3ccccc3nc21 | 73.8% (active)
CCOc1ccc(N(CC(=O)Nc2ccccc2F)S(=O)(=O)c2c(C)[nH]c(=O)[nH]c2=O)cc1 | 0.28% (inactive)
CCOc1ccc(C2C(C#N)=C(N)N(N(C)C)C3=C2C(=O)CCC3)cc1 (stereo unspecified) | -0.23% (inactive)
CCC(=O)Nc1c(S(=O)(=O)c2ccccc2)c2nc3ccccc3nc2n1Cc1ccccc1 | 71.7% (active)
CC(C(=O)NCCc1ccc(S(N)(=O)=O)cc1)N1C(=O)CC(C)(C)Sc2ccccc21 (stereo unspecified) | 4.96% (inactive)
COc1ccc(NC(=S)NCC2CCN(c3ccc(OC)cc3)C2)cc1 (stereo unspecified) | -3.11% (inactive)
CC(C)(C)NC(=O)COc1ccc(CNc2ccc3[nH]c(=O)[nH]c3c2)cc1 | 64.6% (active)
CCOC(=O)C1(Cc2ccc(Cl)cc2)CCN(C(=O)C2=NNC(=O)CC2)CC1 | -6.86% (inactive)
CC[C@@H](C)[C@H](NC(=O)CCc1c(C)c2cc3c4c(oc3c(C)c2oc1=O)CCCC4)C(=O)O | 27.5% (active)
COc1ccc(-c2nc3ccccc3n2CCC(C)C)cc1OC | 5.55% (inactive)
O=C(NCCN1CCOCC1)c1ccc2c(c1)N(Cc1ccc(Cl)cc1)CCS2 | 32.2% (active)
COc1ccccc1C(=O)Nn1c(-c2cccs2)nc2ccccc2c1=O | 0.05% (inactive)
Cc1ccc(OCC(=O)NC(C)c2ccccc2)c([N+](=O)[O-])n1 (stereo unspecified) | -3.72% (inactive)
Cc1ccccc1OCC(=O)NNC(=O)c1ccc(-n2cncn2)c([N+](=O)[O-])c1 | -1.97% (inactive)

SMILES | inhibition
Nc1scc(-c2ccncc2)c1Cl | -1.39% (inactive)
CCN(C(=O)CSc1ncnc2c1cnn2-c1ccccc1)C1CCS(=O)(=O)C1 (stereo unspecified) | 32.7% (active)
CC(=O)N(C)c1ccc(NC(=O)Nc2cccc3ccccc23)cc1 | 6.26% (inactive)
O=C(CSc1nnc(-c2ccco2)o1)NCC(=O)c1ccccc1 | -1.17% (inactive)
CN(C)c1ccc(-c2nnc(-c3cccnc3)o2)cc1 | 14.1% (inactive)
O=C1CCC(=O)N1CCOP1(=O)COc2ccccc2OC1 | 3.44% (inactive)
CC(C)(C)OC(=O)NNc1c2ccccc2nc2ccccc12 | 74.1% (active)
OC[C@@H]1CN(Cc2cccs2)C[C@H](n2cnc3c(NC4CCCC4)ncnc32)O1 | -0.13% (inactive)
O=C(COc1ccc([N+](=O)[O-])cc1Cl)Nc1ccc2[nH]c(=O)[nH]c2c1 | -1.08% (inactive)
CN(C)c1ccnc(Nc2ccc(F)cc2)c1C#N | -3.67% (inactive)
COC(=O)[C@]1(Cc2ccccc2)N[C@H](CN(C)S(=O)(=O)c2ccc(OC(F)(F)F)cc2)[C@@H]2C(=O)N(C)C(=O)[C@@H]21 | 0.06% (inactive)
CN1OC[C@@H]2CN(C(=O)C(C)(C)C)[C@H](c3ccc(-n4ccnc4)cc3)C[C@@H]21 | 3.11% (inactive)
CC1(C)C(=O)C2(CCCCC2)C(=O)OC1c1cccs1 (stereo unspecified) | -0.98% (inactive)
O=C(CN(C(=O)c1csnn1)c1cccc(Cl)c1)NC1CCCC1 | 2.14% (inactive)
CC(C(=O)N1CCN(c2ccccc2F)CC1)c1ccc([N+](=O)[O-])cc1 (stereo unspecified) | -0.87% (inactive)
Cc1coc2cc3oc(=O)c(CCC(=O)O)c(C)c3cc12 | 16.5% (inactive)
O=C(CSc1nnc(-c2ccncc2)o1)NCc1ccc(Cl)cc1 | -1.06% (inactive)
Cc1ccc(NC(=O)C2(N3CCC3=O)CCCCC2)cc1 | -1.03% (inactive)
C=CCn1cc(C(=O)NCc2ccc(Cl)cc2)c(=O)c2cc(S(=O)(=O)N(CC)CC)ccc21 | 3.32% (inactive)
CSc1cccc(NC(=S)N(C(C)C)C(C)c2ccccn2)c1 (stereo unspecified) | 0.95% (inactive)
CN1C(C(=O)NCC2CC2)CC2Cn3c(nc4ccccc43)C21 (stereo unspecified) | -0.07% (inactive)
CC/C(=C\c1ccc(Cl)cc1)c1ccncc1 | -2.63% (inactive)
COc1ccc(CCNC(=O)Cn2c(=O)n(CC3CCCO3)c(=O)c3ccccc32)cc1OC (stereo unspecified) | 4.02% (inactive)
CC1C2Cn3c(nc4ccccc43)C1N(C)O2 (stereo unspecified) | -1.64% (inactive)
